Among all 310,000 compounds or so, about 14,000 (4.5%) showed an effect of 50% or more. The effect is printed as a negative number. The list comes from a sample in which strong results are over-represented; it also holds similar structures and randomly drawn compounds. Where a SMILES comes first, the peptide text is derived from it. The star is where a group is joined. Cbz = O=C(OCc1ccccc1)*
Target: human ether-à-go-go-related gene (hERG) potassium channel (human, UniProt Q12809)
Test: primary screen, population patch clamp on CHO cells stably expressing hERG; higher = less effect of the substance
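Also: peak tail current of the secondary pulse compared with the same well before compound.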

Chain of human ether-à-go-go-related gene (hERG) potassium channel (Q12809 whole entry, looked up): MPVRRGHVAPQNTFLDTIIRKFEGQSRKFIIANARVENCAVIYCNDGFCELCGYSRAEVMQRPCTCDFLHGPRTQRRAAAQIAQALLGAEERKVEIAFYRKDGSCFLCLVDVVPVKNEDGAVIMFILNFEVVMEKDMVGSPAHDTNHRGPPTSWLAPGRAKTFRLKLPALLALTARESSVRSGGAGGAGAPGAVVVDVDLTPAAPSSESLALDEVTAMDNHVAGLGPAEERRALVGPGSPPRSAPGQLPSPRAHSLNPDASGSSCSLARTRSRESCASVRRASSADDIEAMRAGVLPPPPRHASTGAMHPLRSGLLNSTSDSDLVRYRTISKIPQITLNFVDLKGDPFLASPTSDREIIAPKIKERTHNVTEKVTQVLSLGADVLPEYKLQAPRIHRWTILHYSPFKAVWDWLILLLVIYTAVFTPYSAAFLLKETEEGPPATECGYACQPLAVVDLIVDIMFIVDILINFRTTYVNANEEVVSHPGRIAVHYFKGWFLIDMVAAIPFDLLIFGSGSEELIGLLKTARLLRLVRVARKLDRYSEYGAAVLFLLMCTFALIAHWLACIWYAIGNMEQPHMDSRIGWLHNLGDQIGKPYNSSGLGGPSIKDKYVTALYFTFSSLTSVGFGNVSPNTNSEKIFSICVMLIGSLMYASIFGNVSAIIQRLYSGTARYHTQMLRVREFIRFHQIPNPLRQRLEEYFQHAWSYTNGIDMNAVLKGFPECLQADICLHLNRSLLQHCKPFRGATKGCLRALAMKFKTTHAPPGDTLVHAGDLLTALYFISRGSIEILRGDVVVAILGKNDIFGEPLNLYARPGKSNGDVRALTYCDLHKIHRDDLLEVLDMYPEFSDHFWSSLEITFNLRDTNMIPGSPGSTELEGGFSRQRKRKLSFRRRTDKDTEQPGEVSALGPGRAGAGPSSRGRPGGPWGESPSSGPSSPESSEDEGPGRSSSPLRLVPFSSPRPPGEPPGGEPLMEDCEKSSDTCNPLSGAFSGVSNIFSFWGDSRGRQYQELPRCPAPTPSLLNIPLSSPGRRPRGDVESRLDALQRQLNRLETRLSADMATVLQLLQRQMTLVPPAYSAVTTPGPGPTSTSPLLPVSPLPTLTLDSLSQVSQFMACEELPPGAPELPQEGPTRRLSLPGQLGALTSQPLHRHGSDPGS

Point of comparison: Clc1nccnc1N/N=C/c1ccc(Br)cc1, “hERG current change (%, negative = inhibition) at 10uM” value -50.3%. Against it:
- CCOC(=O)Cc1csc(NC(=O)CN2CCOCC2)n1 — higher, 14.1%
- CCOC(=O)[C@@H]1[C@H]2COc3ccccc3[C@H]2N2C(=O)N(c3ccc(C)cc3)C(=O)[C@]12C — higher, -1.42%
- CCCNC(=O)c1n[nH]c2c1CC(C(C)(C)CC)CC2 (stereo not drawn) — higher, 1.27%
- C=CCNc1ncnc2c1cnn2-c1ccc(C)cc1C — higher, 3.76%
- NS(=O)(=O)c1ccc(N/N=C/c2ccc[nH]2)c([N+](=O)[O-])c1 — higher, 0.228%
- O=C(Nc1ccc2nc3n(c(=O)c2c1)CCCC3)c1cccc(F)c1 — higher, -43.9%
- COc1cc(OC)cc(C(=O)Nc2ccc3nc4n(c(=O)c3c2)CCCCC4)c1 — higher, -48.7%
- COc1cc(OC)cc(C(=O)Nc2ccc3nc4n(c(=O)c3c2)CCCC4)c1 — higher, 11.2%
- COc1cc(C(=O)Nc2ccc3nc4n(c(=O)c3c2)CCCCC4)cc(OC)c1OC — lower, -67.7%
- COc1cccc(C(=O)Nc2ccc3nc4n(c(=O)c3c2)CCCC4)c1 — lower, -62.9%
- COc1cc(NC(=O)C(=O)Nc2ccc3nc4n(c(=O)c3c2)CCCCC4)cc(OC)c1OC — higher, -1.55%
- COc1ccc(Cl)cc1NS(=O)(=O)c1cn(C)nc1C — higher, 7.1%
- COC(=O)C1=C(c2ccc(OC)c(OC)c2)C[C@@H]2CC[C@H]1N2C(=O)NCC1CC1 — higher, 15.1%
- O=C(CSc1ccc(-c2ccco2)nn1)NCc1ccccc1Cl — higher, -49.1%
- Oc1ccc(/C=N/Nc2nccnc2Cl)cc1 — higher, 1.47%
- Fc1ccc(/C=N/Nc2nccnc2Cl)cc1 — higher, 9.05%
- Cc1cccc(NC(=O)CN2C(=O)S/C(=C\c3cc(C)n(C)c3C)C2=O)c1 — higher, -10.7%
- O=C(CN1CCCCC1)Nc1cccc(Oc2ccccc2)c1 — lower, -50.7%
- O=C(CN1CCCCCC1)Nc1cccc(NC(=O)CN2CCCCCC2)c1 — higher, 13%
- COc1ccc(NC(=O)CN2CCC(C(N)=O)(N3CCCCC3)CC2)cc1 — higher, 0.362%
- CC1CCCCN1CC(=O)Nc1ccc(N2CCCCCC2)cc1.O=C(O)C(=O)O (stereo not drawn) — higher, -13.2%
- CC1CCCCN1CC(=O)Nc1ccc(Oc2ccccc2)cc1.Cl (stereo not drawn) — lower, -50.7%
- O=C(CN1CCCCC1)Nc1ccc(N2CCCCCC2)cc1.O=C(O)C(=O)O — lower, -88.7%
- NC(=O)C1(N2CCCCC2)CCN(CC(=O)Nc2ccccc2-c2ccccc2)CC1 — higher, 14.6%
- COc1cccc(NC(=O)CN2CCCCCC2)c1.Cl — higher, 11.6%
- CC1CCN(CC(=O)Nc2ccc(N3CCCCCC3)cc2)CC1.O=C(O)C(=O)O — higher, -14.1%
- NC(=O)C1(N2CCCCC2)CCN(CC(=O)Nc2ccc(Oc3ccccc3)cc2)CC1 — lower, -67.8%
- CC1CCCCN1CC(=O)Nc1ccc2c(c1)OCO2.O=C(O)C(=O)O (stereo not drawn) — higher, -20.1%
- O=C(CN1CCCCCC1)Nc1ccccc1.O=C(O)C(=O)O — higher, 10.8%
- CCN1CCC(Nc2ccnc3cc(Cl)ccc23)CC1 — higher, -40.5%
- O=C(Nc1ccccc1)OCc1ccccn1 — higher, 10.8%
- COc1ccc(C2=NN(CN3C(=O)C(=O)c4ccccc43)C(c3ccc(OC)cc3)C2)cc1 (stereo not drawn) — higher, 9.84%
- Cc1cc(-c2ccccc2)nc(SCc2ccc(C(=O)O)o2)n1 — higher, -3.89%
- Cc1ccc(C(=O)Nc2cccnc2)cc1Cl — higher, 4.54%
- O=C(NCC(=O)N1CCN(C(c2ccccc2)c2ccccc2)CC1)c1ccc(Br)o1 — higher, 8.38%
- Cc1cc(Br)c(NC(=O)CN(C)CCOc2ccccc2)c(Br)c1 — higher, -19.5%
- COc1ccc(Cn2nnc3c(=O)[nH]c(C(=O)NCCc4ccc(F)cc4)nc32)cc1OC — higher, 7.28%
- NC(=O)C1(N2CCCCC2)CCN(CC(=O)Nc2cc(Cl)ccc2Cl)CC1 — lower, -72%
- NC(=O)C1(N2CCCCC2)CCN(Cc2ccc(F)cc2)CC1 — higher, -6.92%
- Cl.O=C(CN1CCCCCC1)Nc1ccc(Oc2ccccc2)cc1 — lower, -78.6%
- NC(=O)C1(N2CCCCC2)CCN(Cc2ccc(Br)cc2)CC1 — lower, -51%
- O=C(CN1CCCC1)Nc1ccc(Oc2ccc(NC(=O)CN3CCCC3)cc2)cc1 — higher, 17.3%
- CN1CCN(CC(=O)Nc2ccc(Oc3ccccc3)cc2)CC1 — higher, -47.5%
- COc1ccc(NC(=O)CN2CCC(C(N)=O)(N3CCCCC3)CC2)c(OC)c1 — higher, 1.56%
- NC(=O)C1(N2CCCCC2)CCN(Cc2ccccc2)CC1 — higher, 2.53%
- O=C(CN1CCCCC1)Nc1cc(Cl)ccc1Cl — higher, -0.685%
- CC(C)C(NC(=O)C1CCC(C(C)(C)C)CC1)C(=O)NCCc1ccc(S(N)(=O)=O)cc1 (stereo not drawn) — higher, 14.1%
- COc1ccc2c(N)c(C(=O)NN)[nH]c2c1 — higher, 2.16%
- COCCN(C(=O)CSc1nc2ccc(Cl)cc2[nH]1)c1c(N)n(Cc2ccccc2)c(=O)[nH]c1=O — higher, -7.02%
- Cc1cc(C)n(CC(O)Cn2c3ccc(Br)cc3c3cc(Br)ccc32)c(=O)n1 (stereo not drawn) — higher, 19.5%
- Cc1ccc(CCNC(=O)c2nn(C)c3c2CS(=O)(=O)c2ccccc2-3)cc1 — higher, -39.7%
- O=C(/C=C/Nc1ccc(S(=O)(=O)Nc2ncccn2)cc1)c1cccs1 — higher, 4.26%
- COc1ccc(C(=O)N/C(=C\c2ccccc2)C(=O)NCc2cccnc2)cc1 — lower, -70.8%
- COc1ccc(/C=C(/NC(=O)c2ccccc2)C(=O)NCc2ccco2)cc1 — higher, 27%
- COc1ccc(CNC(=O)C(=O)NCc2cccnc2)cc1 — higher, -6.16%
- O=C(NCc1ccccc1Cl)/C(=C\c1cccnc1)NC(=O)c1ccccc1 — higher, -48.7%
- COc1ccc(C(=O)NCc2cccnc2)cc1 — higher, -1.7%
- Cc1ccc(C(=O)N/C(=C\c2ccccc2)C(=O)NCc2cccnc2)cc1 — lower, -71.9%
- COc1ccc(/C=C(\NC(=O)c2ccccc2)C(=O)N/N=C/c2cccnc2)cc1 — higher, -5.03%
- O=C(NCc1cccnc1)/C(=C/c1ccccc1)NC(=O)c1ccccc1 — higher, -34.5%
- O=C(NCc1cccnc1)/C(=C/c1ccc(Cl)cc1)NC(=O)c1ccccc1 — lower, -68.5%
- CN(C)c1ccc(/C=C(\NC(=O)c2ccccc2)C(=O)NCc2cccnc2)cc1 — higher, -18.9%
- COc1ccc(/C=C(\NC(=O)c2ccccc2)C(=O)NCc2cccnc2)cc1 — lower, -70.5%
- COC1c2ccccc2C(=O)N1Cc1ccc(F)cc1 (stereo not drawn) — higher, 5.48%
- O=C(Oc1c(Br)cc([N+](=O)[O-])cc1Br)c1cccnc1 — higher, 16.7%
- O=C(O)CCC(NC(=O)C1CCCN1C(=O)OCc1ccccc1)C(=O)O (stereo not drawn) (Cbz-Pro-Glu-OH; configuration not given here) — higher, 14%
- Cc1cc(C)nc(SCCc2ccncc2)n1.Cl — higher, 9.82%
- CN(c1ccc(OC(=O)CC2OC(=O)c3ccccc32)cc1)S(=O)(=O)c1ccccc1 (stereo not drawn) — higher, -8.52%
- Cc1ccc(C2C(N)C(=O)N2c2ccc(C)cc2)cc1 (stereo not drawn) — higher, -5.54%
- CN1CCCC(OC(=O)c2cc(Cl)cc(Cl)c2)C1.Cl (stereo not drawn) — higher, -43.4%
- CN1C2CCC1CC(OC(=O)c1c[nH]c3ccccc13)C2 (stereo not drawn) — lower, -59.1%
- CN1C2CCC1CC(OC(=O)c1ccc([N+](=O)[O-])cc1)C2 (stereo not drawn) — lower, -67.9%
- CN1C2CCC1CC(OC(=O)c1ccc(Cl)cc1)C2.Cl (stereo not drawn) — higher, -48.9%
- CN1C2CCC1CC(OC(=O)c1cc(Cl)cc(Cl)c1)C2.Cl (stereo not drawn) — lower, -57.4%
- CCOc1ccc(C(=O)OC2CC3CCC(C2)N3C)cc1.Cl (stereo not drawn) — higher, -30%
- CN1[C@@H]2CC[C@H]1CC(OC(=O)c1c[nH]c3ccccc13)C2.Cl (stereo partly drawn) — higher, -48.1%
- O=C(OC1Cn2c(=O)ccc(=O)n2C1)c1ccc([N+](=O)[O-])cc1 — higher, -12.8%
- CN1C2CCC1CC(OC(=O)c1c[nH]c3ccccc13)C2.Cl (stereo not drawn) — higher, -40.2%
- CCOC(=O)c1ccc(S(=O)(=O)N2CCN(c3ccccn3)CC2)cc1 — higher, 8.95%
- CCOc1ccc(OCC)c(NC(=O)C2CCN(c3nn4c(=O)cc(C)nc4s3)CC2)c1 — higher, -30.5%
- COc1ccc(CCC(=O)c2ccc(OC)cc2)cc1 — higher, -1.41%
- Cc1ccc(C)c(NC(=O)COC(=O)CCCN=C2NS(=O)(=O)c3ccccc32)c1 — higher, 4.55%
- Cn1nc([N+](=O)[O-])nc1Sc1cccc2cccnc12 — higher, 13.9%
- Cc1ccc2c(Cl)cc(Cl)c(OCC(=O)NCCc3ccccn3)c2n1 — higher, -42.7%
- Cc1ccc(CNC(=O)[C@@H](NC(=O)Cc2ccccc2)C(C)C)cc1 — higher, 6.89%
- CCN(CC)CCCNC(=O)C1CCC(=O)N(c2ccc(OC)cc2)C1c1ccc(F)cc1 (stereo not drawn) — higher, 1.14%

From PMC4336329 (PLoS ONE, 2015)
